This is one part of a sample in which hits are shown more often than they occur.
IDE exosite FP = insulin-degrading enzyme (human) exo-site inhibition | P14735 | purified IDE, FL-6b probe fluorescence polarization; hits give low values | z-score at 20 µM | 6.3% of 17,000 active | AID 1259349;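 active = z-score of -3 or lower, meaning strong loss of probe binding signal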;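 also: His-tagged human IDE residues 42-1019 made in E. coli with 30 nM FL-6b probe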
Each line names hits and unclear results; the compound was inactive in the other large screens; ! = not confirmed by another sample.

CN(C)C(=O)c1ccc(-c2ccc([C@H]3[C@H](CO)N4C(=O)CN(C(=O)C5CC5)C[C@@H]34)cc2)cc1	none
CN(C)CC(=O)N1C[C@@H]2N[C@H](C1)C2c1ccc(-c2ccccc2F)cc1 (some centres undefined)	none
O=C(Cc1ccccn1)N1CC(=O)N2[C@H](CO)[C@H](c3ccc(-c4ccc(F)cc4)cc3)[C@@H]2C1	none
CO[C@@H]1CN(C)C(=O)c2cc(NC(=O)c3cnccn3)ccc2OC[C@@H](C)NC[C@H]1C	none
CO[C@@H]1CN(C)C(=O)c2cc(NC(=O)C3CCCCC3)ccc2OC[C@@H](C)N(C(=O)c2ccccc2)C[C@@H]1C	none
O=C(C1CCOCC1)N1CC(=O)N2[C@H](CO)[C@@H](c3ccc(Br)cc3)[C@H]2C1	none
COc1ccc(-c2ccc([C@@H]3[C@@H](CO)N4C(=O)CN(C(=O)c5cccnc5)C[C@H]34)cc2)cc1	none
O=C(Nc1ccccc1F)N1CC(=O)N2[C@H](C1)[C@@H](c1ccc(C#Cc3ccc(F)cc3)cc1)[C@@H]2CO	none
Cc1cccc(-c2ccc([C@@H]3[C@@H](CO)N4C(=O)CN(C(=O)c5cccnc5)C[C@H]34)cc2)c1	IDE exosite FP -4.2
COCC(=O)N(C[C@@H]1N[C@@H](CO)[C@H]1c1ccc(C2=CCCCC2)cc1)C(C)C	none
CCCC#Cc1ccc([C@H]2[C@H]3CN(C(=O)NC4CCCC4)CC(=O)N3[C@H]2CO)cc1	none
O=C(NC1CCCCC1)N1CC(=O)N2[C@H](CO)[C@@H](c3ccc(-c4ccccc4)cc3)[C@H]2C1	IDE exosite FP -5.2
COc1ccc(C#Cc2ccc([C@@H]3[C@H]4CN(C(=O)Nc5ccccc5F)CC(=O)N4[C@H]3CO)cc2)cc1	none
O=C(C1CCC1)N1CC(=O)N2[C@@H](CO)[C@H](c3ccc(C#CCc4ccccc4)cc3)[C@@H]2C1	none
COc1ccc2c3c(n(C)c2c1)[C@H](CO)N(CC1CC1)CC31CCN(S(=O)(=O)c2cccs2)CC1	none
Cc1cccc(-c2ccc([C@H]3[C@H]4CN(Cc5cncnc5)CCCCN4[C@H]3CO)cc2)c1	IDE exosite FP -6
CC(C)NC(=O)N1CCCCN2[C@H](C1)[C@@H](c1ccc(Br)cc1)[C@@H]2CO	none
COCC(=O)N1CCCCN2[C@@H](CO)[C@@H](c3ccc(-c4ccccc4)cc3)[C@@H]2C1	none
COc1ccc(C[C@@H]2CCc3cnnn3COC[C@H](CC(C)C)NC2=O)cc1	none
COc1ccc(-c2ccc([C@@H]3[C@H]4CN(C(=O)NC(C)C)CCCCN4[C@H]3CO)cc2)cc1	IDE exosite FP -6.56
CO[C@H]1CN(C)C(=O)c2ccc(NS(=O)(=O)CC(F)(F)F)cc2OC[C@@H](C)N(Cc2nccs2)C[C@H]1C	none
O=C(C1CCC1)N1CC(=O)N2[C@H](CO)[C@H](c3ccc(-c4ccccc4F)cc3)[C@H]2C1	IDE exosite FP -11
COc1cccc(-c2ccc([C@H]3[C@H](CO)N4C(=O)CN(C(=O)c5ccncc5)C[C@@H]34)cc2)c1	IDE exosite FP -4.6
CCCC#Cc1ccc([C@H]2[C@H](CO)N3C(=O)CN(C(=O)c4ccccc4)C[C@@H]23)cc1	none
C/C=C/c1ccc([C@H]2[C@@H](CO)N3C(=O)CN(C(=O)Nc4ccc(OC)cc4)C[C@@H]23)cc1	none
CCCNC(=O)N1[C@H](C#N)[C@H](c2ccccc2-c2ccccc2)[C@@H]1CO	none
O=C(NC1CCCCC1)N1CC(=O)N2[C@H](C1)[C@@H](c1ccc(-c3ccccc3)cc1)[C@@H]2CO	IDE exosite FP -9.1
CCS(=O)(=O)N1CCCCN2[C@@H](CO)[C@@H](c3ccc(-c4ccccc4F)cc3)[C@@H]2C1	IDE exosite FP -6.5
O=C(NC1CCCCC1)N1CC(=O)N2[C@@H](CO)[C@@H](c3ccc(-c4ccccc4)cc3)[C@@H]2C1	IDE exosite FP -3.7
CCC(=O)N1CC(=O)N2[C@@H](CO)[C@@H](c3ccc(C#Cc4cccnc4)cc3)[C@@H]2C1	none
COc1ccc(S(=O)(=O)N2CCCCN3[C@H](CO)[C@H](c4ccc(C#CC5CC5)cc4)[C@H]3C2)cc1	none
COCC#Cc1ccc([C@@H]2[C@@H](CO)N3C(=O)CN(C(=O)Nc4ccc(F)cc4)C[C@H]23)cc1	none
CCS(=O)(=O)N1[C@H](CO)[C@H](c2ccccc2)[C@@H]1CN(C)Cc1ccccn1	none
O=C(Nc1cccc(F)c1)N1CC(=O)N2[C@H](CO)[C@@H](c3ccc(Br)cc3)[C@H]2C1	none
O=C(c1ccccc1F)N1CC(=O)N2[C@H](C1)[C@@H](c1ccc(-c3cccnc3)cc1)[C@@H]2CO	IDE exosite FP -3.11
Cc1cccc(-c2ccc([C@H]3[C@@H](CO)N4C(=O)CN(C(=O)c5cccnc5)C[C@@H]34)cc2)c1	IDE exosite FP -8.6
COCC(=O)N1[C@H](CO)[C@H]2c3ccccc3N(C(=O)Nc3ccccc3Cl)C[C@H]21	none
COCC(=O)N1CC(=O)N2[C@@H](CO)[C@@H](c3ccc(-c4ccccc4F)cc3)[C@@H]2C1	none
Cc1ccccc1S(=O)(=O)N1C[C@@H](O)COC[C@H]2O[C@@H](CC(=O)N3CCCCC3)CC[C@@H]21	none
O=C(C1CCCCC1)N1CC(=O)N2[C@@H](CO)[C@H](c3ccc(-c4ccccc4F)cc3)[C@@H]2C1	none
O=C(c1ccccc1)N1CC(=O)N2[C@H](C1)[C@@H](c1ccc(-c3ccccc3)cc1)[C@@H]2CO	none
C[C@H](O)C#Cc1ccc([C@@H]2[C@@H](CO)N3CCCCN(CC4CCOCC4)C[C@H]23)cc1	none
COc1ccc2c3c(n(C)c2c1)[C@H](CO)N(C)CC31CN(CC2CC2)C1	none
COC(=O)c1ccc(CN2CC(=O)N3[C@H](CO)[C@@H](c4ccc(Br)cc4)[C@H]3C2)cc1	none
O=C(c1cccnc1)N1CC(=O)N2[C@H](C1)[C@@H](c1ccc(-c3ccc(F)cc3)cc1)[C@@H]2CO	none
Cc1ccccc1-c1ccc([C@H]2[C@H](CO)N3CCCCN(CC4CC4)C[C@@H]23)cc1	none
CCCNC(=O)N1CC(=O)N2[C@H](C1)[C@H](c1ccc(C#Cc3ccc(F)cc3)cc1)[C@@H]2CO	none
O=C(Nc1ccccc1F)N1CCCCN2[C@H](CO)[C@@H](c3ccc(-c4cccnc4)cc3)[C@@H]2C1	none
Cc1cccc(-c2ccc([C@H]3[C@@H](CO)N4C(=O)CN(C(=O)c5cnccn5)C[C@H]34)cc2)c1	IDE exosite FP -12
CCC(=O)N1CCCCN2[C@@H](CO)[C@@H](c3ccc(-c4cccc(C#N)c4)cc3)[C@@H]2C1	none
Cc1cccc(-c2ccc([C@H]3[C@@H](CO)N4C(=O)CN(C(=O)c5cccnc5)C[C@H]34)cc2)c1	IDE exosite FP -14.9
C[C@@H]1C(=O)N[C@@H](c2ccc3c(c2)OCO3)CC=CC[C@H](C)Oc2ccccc2C(=O)N1C (mixture of isomers)	none
CC(C)C#Cc1ccc([C@H]2[C@@H](CO)N3C(=O)CN(C(=O)c4ccccn4)C[C@H]23)cc1	none
CC(=O)N1[C@@H]2c3ccc(-c4cncnc4)c(=O)n3C[C@@H]2[C@@H](CO)[C@@H]1C(=O)NCc1ccccc1Cl	none
COc1cccc(-c2ccc(C3[C@H]4CNC[C@@H]3N4Cc3cncnc3)cc2)c1 (some centres undefined)	none
CCCC#Cc1ccc([C@H]2[C@H](CO)N3CCCCN(S(C)(=O)=O)C[C@@H]23)cc1	none

Source: PubChem
